Measurements as given in publication PMC12431657, “Discovery and mechanistic insights of dibenzoylmethane as a broad spectrum inhibitor of coronavirus” (PLOS Pathogens, 2025).
Structures can show the parent of a compound that is named as a salt. Where two headings read alike, the source gives them in different places. Out of some 3,300 compounds screened, about 95 (3%) showed an effect of 50% or more. What follows is part of a selection rich in strong results, with near analogues and random picks from the rest.

System: HCoV-229E
Set-up: species or system Huh-7; HTS, protection from HCoV-229E induced cell death, luminescent cell viability (CellCounting-Lite 2.0), inhibition rate
Settings: 24 h post infection, 1 h compound pre-incubation, 10 µM, inhibitor

Compound | 229E Inhibition rate | 229E Inhibition rate (229E Inhibition rate, 24 h)
Oc1ccc(C2COc3cc(O)ccc3C2)cc1 (racemic) [(±)-Equol] | 11% | –
O=c1ccc2ccc(O)cc2o1 [Umbelliferone] | 54.3% | –
O=C(/C=C/c1ccc(O)c(O)c1)c1ccc(O[C@@H]2O[C@H](CO)[C@@H](O)[C@H](O)[C@H]2O)c(O)c1O [Marein] | 17.9% | –
C=C[C@](C)(O)CC[C@H]1C(=C)CC[C@H]2C(C)(C)CCC[C@]12C [Manool] | 42.5% | –
CO[C@H]([C@H](C)[C@H]1O[C@@]2(CC[C@@](C)([C@H]3CC[C@@](C)([C@@H]4O[C@@H]([C@H]5O[C@@](O)(CO)[C@H](C)C[C@@H]5C)C[C@@H]4C)O3)O2)C[C@H](O)[C@H]1C)[C@H](C)C(=O)O [Monensin B] | 55.3% | –
COc1cc([C@@H]2c3cc4c(cc3[C@@H]3OC[C@H]2[C@@H]3CO)OCO4)cc(OC)c1OC [Neoanhydropodophyllol] | 9.1% | –
O=C1C=CCO1 [2(5H)-Furanone] | 8.7% | –
COc1ccc(-c2cc(=O)c3c(O)cc(O)cc3o2)cc1-c1c(O)cc(O)c2c(=O)cc(-c3ccc(O)cc3)oc12 [Bilobetin] | 22.4% | –
C/C=C1\C(=O)C[C@H]2[C@@H]3CCC4=CC(=O)CC[C@]4(C)[C@H]3CC[C@]12C [(Z)-Guggulsterone] | – | 6.7%
C[C@H]1CC[C@@]2(OC1)O[C@H]1C[C@H]3[C@@H]4CC=C5C[C@@H](O[C@@H]6O[C@H](CO)[C@@H](O)[C@H](O[C@@H]7OC[C@@H](O)[C@H](O)[C@H]7O)[C@H]6O[C@@H]6O[C@@H](C)[C@H](O)[C@@H](O)[C@H]6O)CC[C@]5(C)[C@H]4CC[C@]3(C)[C@H]1[C@@H]2C [Liriope muscari baily saponins C] | 31% | –
C/C=C(/C)C(=O)O[C@@H]1c2c(ccc3ccc(=O)oc23)OC(C)(C)[C@@H]1OC(=O)/C(C)=C\C [(-)-Anomalin] | 51.7% | –
C[C@@H]1O[C@@H](O[C@H]2[C@H](Oc3cc(O)c4c(=O)cc(-c5ccc(O)cc5)oc4c3)O[C@H](CO[C@@H]3O[C@H](CO)[C@@H](O)[C@H](O)[C@H]3O)[C@@H](O)[C@@H]2O)[C@H](O)[C@H](O)[C@H]1O [Apigenin-7-O-(2G-rhamnosyl)gentiobioside] | 22.2% | –
C[C@@H]1O[C@@H](O[C@H]2[C@H](O[C@H]3CC[C@@]4(C)[C@@H](CC[C@]5(C)[C@@H]4CC=C4[C@@H]6CC(C)(C)CC[C@]6(C(=O)O[C@@H]6O[C@H](CO[C@@H]7O[C@H](CO)[C@@H](O)[C@H](O)[C@H]7O)[C@@H](O)[C@H](O)[C@H]6O)CC[C@]45C)[C@]3(C)CO)OC[C@H](O)[C@@H]2O)[C@H](O)[C@H](O)[C@H]1O [Dipsacoside B] | 11.1% | –
C[C@H](CCC(=O)O)[C@H]1CC[C@H]2[C@@H]3C(=O)C[C@@H]4C[C@H](O)CC[C@]4(C)[C@H]3CC[C@]12C [7-Ketolithocholic acid] | 20.5% | –
COc1cc(O)c2c(=O)cc(-c3ccc(OC)c(-c4c(O)cc(O)c5c(=O)cc(-c6ccc(O)cc6)oc45)c3)oc2c1 [Ginkgetin] | 64.4% | –
COc1c(/C=C/C(=O)c2ccc(O)cc2)ccc(O)c1O [Licochalcone B] | 25.4% | –
CC1=C(O)C(=O)C(C)O1 (centres unmarked) [Furaneol] | 17.8% | –
Cc1cn([C@@H]2O[C@H](CO)[C@@H](O)[C@H]2O)c(=O)[nH]c1=O [5-Methyluridine] | 14.9% | –
CCC/C=C1\OC(=O)C2=C1CC[C@H](O)[C@H]2O [Senkyunolide I] | 43.1% | –
CC[C@@]1([C@H]2O[C@H]([C@H]3O[C@@](O)(CO)[C@H](C)C[C@@H]3C)C[C@H]2C)CC[C@H]([C@@]2(C)CC[C@]3(C[C@H](O)[C@@H](C)[C@@H]([C@H](C)[C@H](OC)[C@@H](C)C(=O)O)O3)O2)O1 [Monensin sodium salt] | 24.5% | –
COc1cc(-c2[o+]c3cc(O)cc(O)c3cc2O)cc(O)c1O [Petunidin (chloride)] | 13.2% | –
COc1cc2c(cc1O)CCN1Cc3c(ccc(OC)c3OC)C[C@@H]21 [Corypalmine] | 8.4% | –
C[C@H](CC[C@@H](O[C@@H]1O[C@H](CO[C@@H]2O[C@H](CO)[C@@H](O)[C@H](O)[C@H]2O)[C@@H](O)[C@H](O)[C@H]1O[C@@H]1O[C@H](CO)[C@@H](O)[C@H](O)[C@H]1O)C(C)(C)O)[C@H]1CC[C@@]2(C)[C@@H]3CC=C4[C@@H](CC[C@H](O[C@@H]5O[C@H](CO[C@@H]6O[C@H](CO)[C@@H](O)[C@H](O)[C@H]6O)[C@@H](O)[C@H](O)[C@H]5O)C4(C)C)[C@]3(C)C(=O)C[C@]12C [11-oxo-mogroside V] | 0% | –
Oc1ccc([C@H]2COc3cc(O)ccc3C2)cc1 [(-)-(S)-Equol] | 8.5% | –
CC1(C)CCC[C@]2(C)[C@H]3CCO[C@]3(C)CC[C@@H]12 [Ambroxide] | 53.4% | –
C[C@@H]1CC[C@]2(C(=O)O[C@@H]3O[C@H](CO)[C@@H](O)[C@H](O)[C@H]3O)CC[C@]3(C)C(=CC[C@@H]4[C@@]5(C)C[C@@H](O)[C@H](O)[C@@](C)(CO)[C@@H]5CC[C@]43C)[C@@H]2[C@]1(C)O [Niga-ichigoside F1] | 20.4% | –
CC(C)c1cc2c(c(O)c1O)[C@@]13CCCC(C)(C)[C@@H]1[C@H](OC3=O)[C@H]2O [Rosmanol] | 0% | –

Compound | 229E Inhibition rate | 229E Inhibition rate (229E Inhibition rate, 24 h)
COc1cc(-c2coc3cc4c(c(OC)c3c2=O)OCO4)cc(OC)c1OC [Irisflorentin] | 11.3% | –
C=C1CC[C@H]2O[C@]2(C)CC[C@@H]2[C@@H]1CC2(C)C [Caryophyllene oxide] | 16.3% | –
CC1(C)Oc2cc3oc(=O)ccc3cc2C[C@@H]1O [Decursinol] | 0% | –
CCCCCCCCCCCCCCCCC(C(=O)O)C(O)(CC(=O)O)C(=O)O (centres unmarked) [Agaric acid] | 18.4% | –
O=C(/C=C/c1ccc(O)c(O)c1)O[C@@H]1CC(C(=O)O)=C[C@@H](O)[C@H]1O [5-O-Caffeoylshikimic acid] | 12% | –
C=C1C[C@@]23CC[C@H]4[C@@](C)(CCC[C@@]4(C)C(=O)O)[C@@H]2CC[C@@H]1C3 [Kaurenoic acid] | 8.8% | –
CC1(C)CC[C@]2(C(=O)O[C@@H]3O[C@H](CO[C@@H]4O[C@H](CO)[C@@H](O)[C@H](O)[C@H]4O)[C@@H](O)[C@H](O)[C@H]3O)CC[C@]3(C)C(=CC[C@@H]4[C@@]5(C)CC[C@H](O[C@@H]6OC[C@H](O)[C@H](O)[C@H]6O)[C@@](C)(CO)[C@@H]5CC[C@]43C)[C@@H]2C1 [Asperosaponin VI] | 56.6% | –
Cc1ncc(C[n+]2csc(CCOP(=O)(O)O)c2C)c(N)n1 [Thiamine monophosphate (chloride) (dihydrate)] | 12.1% | –
O=c1ccc2cc(O)c(O)cc2o1 [Esculetin] | 35.1% | –
COC(=O)Cc1c[nH]c2ccccc12 [Methyl 2-(1H-indol-3-yl)acetate] | 38.3% | –
CC(C)(O)CC[C@@H](O)[C@](C)(O)[C@H]1CC=C2C3=C(CC[C@@]21C)[C@@]1(C)C[C@H](O)[C@H](O)C[C@H]1C(=O)C3 [Podecdysone B] | 11.2% | –
COc1cc(O)c(CC=C(C)C)c2c1C(=O)CC(c1ccc(O)cc1)O2 (stereo not drawn) [Isoxanthohumol] | 23.6% | –
Cc1cc(O)c2c(c1)C(=O)c1cccc(O[C@@H]3O[C@H](CO)[C@@H](O)[C@H](O)[C@H]3O)c1C2=O [Chrysophanol 8-O-glucoside] | 8.4% | –
Cc1cc(C(=O)O)ccc1O [4-Hydroxy-3-methylbenzoic acid] | 61.9% | –
COc1cc([C@@H]2OC[C@@H]3[C@H]2CO[C@H]3c2cc(OC)c(O)c(OC)c2)cc(OC)c1O [(-)-Syringaresinol] | 16.7% | –
C=C(C)[C@H](C)c1cc(/C=C/C(=O)c2ccc(O)cc2)c(OC)cc1O [Licochalcone E] | 61.6% | –
C=C1[C@H]2C[C@H]2[C@]2(C)Cc3occ(C)c3[C@H](O)[C@@H]12 [Lindenenol] | 28.5% | –
CC(=O)c1ccc(O)c(C)c1 [4'-Hydroxy-3'-methylacetophenone] | 11.7% | –
COc1cc2c(cc1OC)[C@@H](Cc1ccc(Oc3cc(C[C@@H]4c5cc(OC)c(OC)cc5CCN4C)ccc3O)cc1)N(C)CC2 [Dauricine] | 3.6% | –
CC(C)(O)[C@H]1CC[C@@](C)([C@H]2[C@@H](O)C[C@@]3(C)[C@@H]4C[C@H](O)[C@H]5C(C)(C)[C@@H](O)CC[C@@]56C[C@@]46CC[C@]23C)O1 [Cyclogalegenin] | 12.6% | –
O=C(/C=C/c1ccc(O[C@@H]2O[C@H](CO)[C@@H](O)[C@H](O)[C@H]2O[C@@H]2OC[C@](O)(CO)[C@H]2O)cc1)c1ccc(O)cc1O [Isoliquiritin apioside] | 63.8% | –
Nc1ccccc1S(=O)(=O)O [2-Aminobenzenesulfonic acid] | 0% | –
C=C(C)[C@H](CC=C(C)C)Cc1c(O)cc(OC)c2c1O[C@H](c1ccc(O)cc1O)CC2=O [Kurarinone] | 19.7% | –
O=C(/C=C/c1ccc(O)c(O)c1)OC[C@@H](O)CO[C@@H]1O[C@H](CO)[C@@H](O)[C@H](O)[C@H]1O [Regaloside C] | 52.3% | –
c1cc2c(cc1[C@H]1OC[C@@H]3[C@H]1CO[C@H]3c1ccc3c(c1)OCO3)OCO2 [(-)-Asarinin] | 9.2% | –
CCc1ccc(O)cc1 [4-Ethylphenol] | 20.1% | –
